From PubChem BioAssay AID651871 (Sanford-Burnham Center for Chemical Genomics, 2012)
Several values for one entry are separate records, joined by “and”; a condition that tells them apart may be missing. Equal entries are not always repeated.

The compounds below were run on HL-1 (assay: protection of cardiomyocytes from stress damage, SAR follow-up, cell-based, panel, H9c2 and HL-1, ATP luminescence, set 2 (AID 651871;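 note: cells exposed to stressor for 2 h before ATP readout; reference of the scale not given here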)). Details: H9c2/HL-1 cardiomyocytes, 2-deoxyglucose stress, with 2-deoxyglucose, run 3, at 79 µM (top of the series).

**Q.** Which activity (protection/inhibition) does the source give for `COc1ccc2nc(-c3cc(OC)c(OC)c(OC)c3)cc(C(=O)NCC(=O)Nc3ccc(C(C)=O)cc3)c2c1` here?
**A.** The activity (protection/inhibition) was 38.8%.

**Q.** Which activity (protection/inhibition) does the source give for `COc1ccc2c(c1OC)C(=O)N1c3ccccc3C(=O)N(Cc3cccc(Cl)c3Cl)C21` (stereo not drawn) here?
**A.** The activity (protection/inhibition) was 35.1% and -7.14%.

**Q.** `CCOC(=O)c1cccc(NC(=O)CNC(=O)c2cc(-c3cc(OC)c(OC)c(OC)c3)nc3ccccc23)c1` was tested. Which activity (protection/inhibition) did it give?
**A.** The activity (protection/inhibition) was 95.7%.
